# Assay results from PubChem BioAssay (Tox21).
# Records with an inconclusive call do not appear. Calls of active or inactive are those of the source. The call rests on the fitted dose curve; in most records, active means well fitted curve in the direction sought with a large enough effect in the repeat runs; inconclusive means weak or mixed curves; inactive means no such curve, though single readings can be large; an effect the other way counts as inactive or inconclusive.
# Test: qHTS assay to identify small molecule agonists of the estrogen receptor beta (ER-beta) signaling pathway - cell viability counter screen (AID 1259380); further: nearly all actives have a fitted effect of over 30% in size
# Settings: ER-beta-bla HEK293T viability, CellTiter-Glo luminescence, 16 h; series mostly up to 92.4 µM; activity change, negative = cytotoxicity: at the top concentration
# Outline: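 Compounds dissolved in DMSO were pin-transferred onto ER-beta-UAS-bla HEK293T cells that had settled 6 hr, and exposure ran 16 hr at 37C. Following the reporter read, CellTiter-Glo luminescence after 30 min at room temperature indicated cytotoxicity.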
# On the % scale 0 is the no-effect control and ±100 the full control effect; potency means the concentration at half of the fitted maximal effect.
Structure (SMILES),Potency,"activity change, negative = cytotoxicity"
CN1CCC[C@@H]1CCO[C@](C)(c1ccccc1)c1ccc(Cl)cc1,23.7 µM (active),–
COCCOc1cc2cc(C(=O)NC3CCN(C(C)C)CC3)n(CC(=O)Nc3ccc(Cl)cn3)c2cn1,–,-4.11% (inactive)
CCC(CC)C(C)CCOC(C)=O (stereo not given),–,1.64% (inactive)
CCc1cccc(CC)c1NC(=O)CN(CC(=O)O)CC(=O)O,–,2.75% [at 42.5 µM] (inactive)
O=C(O)c1ccc2cc(C(=O)O)ccc2c1,–,-5.31% (inactive)
Sc1nc2ccccc2s1,–,1.05% (inactive)
C#C[C@]1(O)CC[C@H]2[C@@H]3[C@H](C)CC4=C(CCC(=O)C4)[C@H]3CC[C@@]21C,–,-3.73% [at 42.5 µM] (inactive)
CCCC1CCC(=O)CC1,–,3.21% (inactive)
CCCC(=O)OC(C)(C)Cc1ccccc1,–,0.796% (inactive)
O=C1c2ccccc2C(=O)N1SC1CCCCC1,54.5 µM (active),–
O=S(=O)(O)c1ccc(N=Nc2c(O)ccc3ccccc23)cc1,43.3 µM (active),–
O=C1CCCCCCCCCCCCCCCO1,–,1.9% (inactive)
CC/C=C\CCCCCO,–,-1.63% (inactive)
Cc1cccc2cccnc12,–,2.75% (inactive)
COc1cccc(OC)c1C(=O)O,–,1.59% (inactive)
O=C(/C=C/c1ccc(O)c(O)c1)O[C@@H](C(=O)O)[C@@H](OC(=O)/C=C/c1ccc(O)c(O)c1)C(=O)O,–,-0.0835% (inactive)
CCc1ccc(Br)cc1,–,0.161% (inactive)
CCCCOC(=O)CC,–,1.94% (inactive)
CCCC(=O)OCCc1ccccc1,–,-1.77% (inactive)
C=CCn1c(=O)n(CC=C)c(=O)n(CC=C)c1=O,–,-0.158% (inactive)
CCn1c2ccccc2c2cc([N+](=O)[O-])ccc21,–,0.401% (inactive)
COc1ccc(NC(=O)CC(C)=O)cc1,–,6.81% (inactive)
NC(=O)c1cccc([N+](=O)[O-])c1,–,0.05% (inactive)
OCC(F)(F)F,–,0.907% (inactive)
CCCCCC/C=C\CCCCCCCC(=O)O,–,-1.98% (inactive)
C=CCCC(=O)/C=C/C1C(C)=CCCC1(C)C (stereo not given),–,0.197% (inactive)
COC(C)=O,–,8.52% (inactive)
CCCCOC(=O)CO,–,6.84% (inactive)
O=[N+]([O-])c1ccc(F)c(Cl)c1,–,1.34% (inactive)
Oc1ccccc1O,–,-8.02% (inactive)

# Test: qHTS assay to identify small molecule antagonists of the estrogen receptor beta (ER-beta) signaling pathway - cell viability counter screen (AID 1259382); further: nearly all actives have a fitted effect of over 55% in size;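 on activity change, negative = cytotoxicity: HEK293T cells carrying ER-beta-UAS-bla reporter stimulated with estradiol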
# Settings: ER-beta-UAS-bla HEK293T viability, CellTiter-Glo luminescence, 16 h; series mostly up to 92.4 µM; activity change, negative = cytotoxicity: at the top concentration
# Outline: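 CellTiter-Glo ATP luminescence measured after the LiveBLAzer read in the same wells; ER-beta-UAS-bla HEK293T cells, 16 hr compound treatment with 1nM 17-beta-estradiol agonist at 37C, 5% CO2.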
Structure (SMILES),Potency,"activity change, negative = cytotoxicity"
CN1CCC[C@@H]1CCO[C@](C)(c1ccccc1)c1ccc(Cl)cc1,21.1 µM (active),–
COCCOc1cc2cc(C(=O)NC3CCN(C(C)C)CC3)n(CC(=O)Nc3ccc(Cl)cn3)c2cn1,–,-10.4% (inactive)
CCC(CC)C(C)CCOC(C)=O (stereo not given),–,4.88% (inactive)
CCc1cccc(CC)c1NC(=O)CN(CC(=O)O)CC(=O)O,–,-1.27% [at 42.5 µM] (inactive)
CC(C)(C)CC(C)(C)c1ccc(Nc2ccc(C(C)(C)CC(C)(C)C)cc2)cc1,–,-9.43% [at 8.39 µM] (inactive)
O=C(O)c1ccc2cc(C(=O)O)ccc2c1,–,5.24% (inactive)
Sc1nc2ccccc2s1,–,-4.2% (inactive)
C#C[C@]1(O)CC[C@H]2[C@@H]3[C@H](C)CC4=C(CCC(=O)C4)[C@H]3CC[C@@]21C,–,-7.6% [at 42.5 µM] (inactive)
CCCC1CCC(=O)CC1,–,4.79% (inactive)
CCCC(=O)OC(C)(C)Cc1ccccc1,–,1.27% (inactive)
c1ccc(SSc2ccccc2)cc1,–,-21.6% (inactive)
Cc1nc(-c2ccc(Cl)cc2)oc1COC(C)(C)C(=O)O,–,1.9% [at 42.5 µM] (inactive)
O=C1CCCCCCCCCCCCCCCO1,–,-2.48% (inactive)
CC/C=C\CCCCCO,–,-2.22% (inactive)
Cc1cccc2cccnc12,–,-1.33% (inactive)
COc1cccc(OC)c1C(=O)O,–,2.19% (inactive)
O=C(/C=C/c1ccc(O)c(O)c1)O[C@@H](C(=O)O)[C@@H](OC(=O)/C=C/c1ccc(O)c(O)c1)C(=O)O,–,7.26% (inactive)
CCc1ccc(Br)cc1,–,11% (inactive)

Structure (SMILES),Potency,"activity change, negative = cytotoxicity"
CCCCOC(=O)CC,–,2.13% (inactive)
CCCC(=O)OCCc1ccccc1,–,-1.02% (inactive)
C=CCn1c(=O)n(CC=C)c(=O)n(CC=C)c1=O,–,-1.51% (inactive)
CCn1c2ccccc2c2cc([N+](=O)[O-])ccc21,–,0.396% (inactive)
COc1ccc(NC(=O)CC(C)=O)cc1,–,-0.525% (inactive)
Cc1cc(-c2ccc(N=Nc3cc(S(=O)(=O)O)c4ccccc4c3N)c(C)c2)ccc1N=Nc1cc(S(=O)(=O)O)c2ccccc2c1N,–,-15.5% (inactive)
NC(=O)c1cccc([N+](=O)[O-])c1,–,-1.77% (inactive)
CCCCC(CC)CN1CN(CC(CC)CCCC)CC(C)(N)C1 (stereo not given),–,-16.6% [at 42.5 µM] (inactive)
OCC(F)(F)F,–,1.01% (inactive)
CCCCCC/C=C\CCCCCCCC(=O)O,–,3.29% (inactive)
CCC(=O)OC(=O)CC,–,-3.49% (inactive)
C=CCCC(=O)/C=C/C1C(C)=CCCC1(C)C (stereo not given),–,-0.0573% (inactive)
COC(C)=O,–,-0.64% (inactive)
OC12N=C(c3ccccc3)SC1Cc1cc(Cl)ccc12 (stereo not given),–,0.055% (inactive)
CCCCOC(=O)CO,–,4.84% (inactive)
O=[N+]([O-])c1ccc(F)c(Cl)c1,–,-6.51% (inactive)
Oc1ccccc1O,–,-5.69% (inactive)
